In the supplement of paper PMC4954754 one finds ERSE-FLuc reporter activation data, which are given here for 40 compounds.

± gives the uncertainty stated by the source.

The test system of this test is HEK293T-Rex ERSE-FLuc. In words: ERSE-FLuc reporter activation, triplicate confirmation, relative to 500 nM thapsigargin (% of thapsigargin); higher = stronger ATF6/ERSE reporter activation. The following applies: 6.8 µM; 18 h; screen: confirmation. The method, then:
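HEK293T-Rex cells stably expressing the ERSE-firefly luciferase (BiP promoter, ATF6-preferring) or XBP1-splicing Renilla luciferase (IRE1/XBP1s) reporter, 1536-well plates, compound at 6.8 µM for 18 hr at 37 °C; luminescence read […] and expressed as % activation = 100*(compound - median DMSO)/(median 500 nM thapsigargin - median DMSO). Primary screen was single-pass; confirmation screen in triplicate (mean ± SD).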
`O=C(N/N=C/c1cccc(O)c1O)c1ccccc1I` had an ERSE-FLuc reporter activation of 25.6 ± 5.4.

For the compound `CS(=O)(=O)c1ncc(Cl)c(C(=O)C(C#N)c2nc3ccccc3s2)n1` (stereo not given), the ERSE-FLuc reporter activation is 42.3 ± 12. The result for `COc1c(O)cc2oc(-c3ccc(O)c(O)c3)cc(=O)c2c1O` reads 133 ± 21; that for `O=C1N/C(=C/c2ccc(O)cc2)C(=O)N1c1cccc(Cl)c1`, 68.2 ± 5.7. In the case of `CN(C)/C=N/C1=C(C#N)C(c2ccc3c(c2)OCO3)c2ccc3ccccc3c2O1` (stereo not given), the ERSE-FLuc reporter activation stood at 26.1 ± 9.6. In the case of `COc1ccc(Nc2nccn3c(-c4ccsc4)cnc23)cn1` it was 38.1 ± 6.9; in that of `Nc1nc(Nc2ccccc2)cc(-c2ccccc2)n1`, 33.8 ± 3.9; in that of `COc1ccc(C(=O)Nc2nnc(-c3cccs3)s2)cc1`, 26.3 ± 5. `COc1cccc(/C=N\NC(=O)c2n[nH]c3c2CCC3)c1` displayed an ERSE-FLuc reporter activation of 26.1 ± 2.5. The result for `Nc1c(C(=O)Nc2ccccc2)sc2nc3c(cc12)CCCCC3` reads 35.6 ± 5.3; that for `COc1cccc(C(=O)Nc2sc3c(c2C#N)CC(C)CC3)c1` (stereo not given), 28 ± 5.5; that for `O=C(Nc1ccc(Cl)cn1)c1ccc(Cl)cc1Cl`, 27.1 ± 2.4. The result for `O=C(/C=C/c1ccccc1)Nc1ccc(Cl)cn1` reads 27.9 ± 6.3; that for `C/C(=N\NC(=O)c1n[nH]c2c1CCCC2)c1ccc(Br)cc1`, 27.2 ± 1.9; that for `COc1ccc(/C=C2\SC(=O)NC2=Nc2ccc(C)cc2)c(OC)c1`, 26.8 ± 1.3. In the case of `CC(C)CNC(=O)c1cc(-c2ccc(F)cc2)no1` it was 26.6 ± 1.6; in that of `CN(C)c1ccc(-c2nc3ccc(N)cc3[nH]2)cc1`, 32.7 ± 4.4; in that of `Nc1ccccc1NC(=O)c1ccc(Cl)cc1`, 33.6 ± 4.6. In the case of `C(=N/Nc1nnc2c(n1)[nH]c1ccccc12)/c1c[nH]c2ccccc12`, the ERSE-FLuc reporter activation worked out at 29.6 ± 8.

`Cc1ccccc1-c1cc(=O)c2cc(Cl)ccc2o1` yielded an ERSE-FLuc reporter activation of 25.5 ± 3.8. In the case of `Cc1ccc(O)c(NC(=O)c2cc(-c3cccs3)on2)c1` it was 106 ± 4.

On to `COc1ccc2oc(=Nc3cc(F)ccc3F)c(C(N)=O)cc2c1`, for which the ERSE-FLuc reporter activation worked out at 25.3 ± 4.6. The result for `COc1cccc(-c2nc3ccc(N)cc3[nH]2)c1` reads 32.8 ± 4.8; that for `Cc1ccc(-c2csc(Nc3ccc(O)cc3)n2)cc1`, 26.7 ± 7.1. The result for `N#Cc1c(NC(=O)/C=C/c2ccco2)sc2c1CCCC2` reads 29.4 ± 2.5. The result for `O=c1[nH]c(/C=C2\C=Nc3ccccc32)c(O)n1-c1ccc(Cl)cc1` reads 41.4 ± 5.5; that for `Nc1ccc2sc(-c3cc(Cl)c(N)c(Cl)c3)nc2c1`, 30.8 ± 2.4. In turn, `NC(=O)c1c(NC(=O)/C=C/c2ccccc2)sc2c1CCCCC2` returned an ERSE-FLuc reporter activation of 28.9 ± 2.4. In the case of `COc1cccc(C2=NOC(C(=O)Nc3cc(C)ccc3O)C2)c1` (stereo not given) it was 30.3 ± 8.3. Take `N/C(=N\N=C\c1ccc(O)c(O)c1)c1nonc1N`: the ERSE-FLuc reporter activation worked out at 71.1 ± 7.1. The result for `Cc1ccc(C(=O)Nc2sc3c(c2C#N)CCC3)cc1` reads 27.4 ± 2.7; that for `Nc1ccc2nc(-c3ccc(Cl)cc3)[nH]c2c1`, 33.6 ± 2.4; that for `COc1ccccc1/C=C/C(=O)Nc1ccc(Cl)cn1`, 27.9 ± 6.6. In the case of `Cc1ccn2cc(-c3ccc(O)c(O)c3)nc2c1` it was 36.4 ± 12; in that of `C=CCNC(=O)c1cc(-c2ccc(F)cc2)on1`, 25.1 ± 4.7; in that of `CCN(CC)c1ccc(NC(=O)c2cccc(OC)c2)cc1`, 26.1 ± 1.1. In the case of `CC(=O)Nc1ccc2nc(-c3ccc(OC(C)=O)cc3)sc2c1` it was 25.9 ± 3.6; in that of `COc1ccccc1OCC(=O)Nc1cc(C)ccc1O`, 33.1 ± 6.4. With `C=CCNC(=O)c1cc(-c2ccccc2)on1`, the ERSE-FLuc reporter activation came to 43.4 ± 5. In the case of `Cc1ccc2nc(/C(C#N)=C\c3cc(Cl)cc4c3OCOC4)[nH]c2c1` it was 51.3 ± 9.8.
